Reference: the supplement of paper PMC7411054
Where a name gives a salt, the structure may show the parent alone.

Legend:
Details in all cases: treatment time: 24 h
WPMY1-GM130-SQSTM1 [1] = assay: lowest phenotypically active concentration; higher = less potent
Method in brief: (§1)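 Fifteen gene-edited A549, HepG2 and WPMY1 reporter lines (BFP segmentation plus GFP and RFP/FusionRed markers) were treated at 0.3, 1, 3 or 9 µM for 24 h, four wells each, then imaged live. Live-cell features per well were normalised to DMSO control wells. Deviation required ≥3 of 4 wells beyond the 95th percentile of DMSO Euclidean distances, and reproducibility required median replicate Pearson correlation above the 95th percentile of non-replicates. Phenotypic activity needed both criteria.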

A549-ACTB-RAB5A = assay: phenotypically active (imaging signature differs from DMSO and reproducible) at any of 0.3-9 uM (binary (1 = active, 0 = inactive)); higher = active
Method in brief: as §1

A549-CANX-COX4 = assay: as above
Method in brief: as §1

A549-GM130-SQSTM1 = assay: as above
Method in brief: as §1

A549-TP53BP1-CLTA = assay: as above
Method in brief: as §1

A549-TUBA1B-RELA = assay: as above
Method in brief: as §1

HepG2-ACTB-RAB5A = assay: as above
Method in brief: as §1

HepG2-CANX-COX4 = assay: as above
Method in brief: as §1

HepG2-GM130-SQSTM1 [2] = assay: as above
Method in brief: as §1

HepG2-TP53BP1-CLTA = assay: as above
Method in brief: as §1

HepG2-TUBA1B-RELA = assay: as above
Method in brief: as §1

WPMY1-ACTB-RAB5A [3] = assay: as above
Method in brief: as §1

WPMY1-CANX-COX4 [4] = assay: as above
Method in brief: as §1

WPMY1-GM130-SQSTM1 [5] = assay: as above
Method in brief: as §1

WPMY1-TP53BP1-CLTA [6] = assay: as above
Method in brief: as §1

WPMY1-TUBA1B-RELA = assay: as above
Method in brief: as §1

WPMY1-TP53BP1-CLTA [7] = assay: lowest phenotypically active concentration; higher = less potent
Method in brief: as §1

HepG2-GM130-SQSTM1 [8] = assay: as above
Method in brief: as §1

WPMY1-ACTB-RAB5A [9] = assay: as above
Method in brief: as §1

WPMY1-CANX-COX4 [10] = assay: as above
Method in brief: as §1

Structure (SMILES)	lowest phenotypically active concentration (WPMY1-GM130-SQSTM1 [1]) [µM]	phenotypically active (A549-ACTB-RAB5A)	phenotypically active (A549-CANX-COX4)	phenotypically active (A549-GM130-SQSTM1)	phenotypically active (A549-TP53BP1-CLTA)	phenotypically active (A549-TUBA1B-RELA)	phenotypically active (HepG2-ACTB-RAB5A)	phenotypically active (HepG2-CANX-COX4)	phenotypically active (HepG2-GM130-SQSTM1 [2])	phenotypically active (HepG2-TP53BP1-CLTA)	phenotypically active (HepG2-TUBA1B-RELA)	phenotypically active (WPMY1-ACTB-RAB5A [3])	phenotypically active (WPMY1-CANX-COX4 [4])	phenotypically active (WPMY1-GM130-SQSTM1 [5])	phenotypically active (WPMY1-TP53BP1-CLTA [6])	phenotypically active (WPMY1-TUBA1B-RELA)	lowest phenotypically active concentration (WPMY1-TP53BP1-CLTA [7]) [µM]	lowest phenotypically active concentration (HepG2-GM130-SQSTM1 [8]) [µM]	lowest phenotypically active concentration (WPMY1-ACTB-RAB5A [9]) [µM]	lowest phenotypically active concentration (WPMY1-CANX-COX4 [10]) [µM]
CCCCCCCN(CC)CCCC(O)c1ccc(NS(C)(=O)=O)cc1 (stereo unspecified) [ibutilide]	3	0 (inactive)	0 (inactive)	0 (inactive)	0 (inactive)	0 (inactive)	0 (inactive)	0 (inactive)	0 (inactive)	0 (inactive)	0 (inactive)	0 (inactive)	0 (inactive)	1 (active)	0 (inactive)	0 (inactive)				
C#CCN[C@@H]1CCc2ccccc21 [rasagiline]	9	0 (inactive)	0 (inactive)	0 (inactive)	0 (inactive)	0 (inactive)	0 (inactive)	0 (inactive)	0 (inactive)	1 (active)	1 (active)	0 (inactive)	0 (inactive)	1 (active)	1 (active)	0 (inactive)	9			
O=C(O)[C@H]1O[C@@H](Oc2cc3oc(-c4ccccc4)cc(=O)c3c(O)c2O)[C@H](O)[C@@H](O)[C@@H]1O [Baicalin]	3	0 (inactive)	0 (inactive)	0 (inactive)	0 (inactive)	0 (inactive)	0 (inactive)	0 (inactive)	0 (inactive)	0 (inactive)	0 (inactive)	0 (inactive)	0 (inactive)	1 (active)	0 (inactive)	0 (inactive)				
COc1ccc(C[C@@H]2c3cc(OC)c(OC)cc3CC[N@+]2(C)CCC(=O)OCCCCCOC(=O)CC[N@@+]2(C)CCc3cc(OC)c(OC)cc3[C@H]2Cc2ccc(OC)c(OC)c2)cc1OC [Cisatracurium besylate]	9	0 (inactive)	0 (inactive)	0 (inactive)	0 (inactive)	0 (inactive)	0 (inactive)	0 (inactive)	1 (active)	0 (inactive)	0 (inactive)	0 (inactive)	0 (inactive)	1 (active)	0 (inactive)	0 (inactive)		9		
NCCCCNS(=O)(=O)c1ccc2c(Cl)cccc2c1 [W-13 hydrochloride]	9	0 (inactive)	0 (inactive)	0 (inactive)	0 (inactive)	0 (inactive)	0 (inactive)	0 (inactive)	0 (inactive)	0 (inactive)	0 (inactive)	1 (active)	1 (active)	1 (active)	0 (inactive)	1 (active)			9	9
c1ccc(-c2cnn3cc(-c4ccc(OCCN5CCOCC5)cc4)cnc23)cc1		0 (inactive)	0 (inactive)	0 (inactive)	0 (inactive)	0 (inactive)	0 (inactive)	0 (inactive)	0 (inactive)	0 (inactive)	1 (active)	0 (inactive)	0 (inactive)	0 (inactive)	0 (inactive)	0 (inactive)				
Cn1cnc(N)c2ncnc1-2 [3-Methyladenine]		0 (inactive)	0 (inactive)	0 (inactive)	0 (inactive)	0 (inactive)	0 (inactive)	0 (inactive)	0 (inactive)	0 (inactive)	0 (inactive)	1 (active)	0 (inactive)	0 (inactive)	0 (inactive)	0 (inactive)			1	
CN(C)CCOC(c1ccccc1)c1ccccc1 [diphenhydramine]	9	0 (inactive)	0 (inactive)	0 (inactive)	0 (inactive)	0 (inactive)	0 (inactive)	0 (inactive)	0 (inactive)	0 (inactive)	0 (inactive)	1 (active)	1 (active)	1 (active)	1 (active)	1 (active)	9		9	9
O=S(c1ccccc1)c1ccc2nnnn2n1 (stereo unspecified)		1 (active)	0 (inactive)	0 (inactive)		0 (inactive)	0 (inactive)	0 (inactive)	0 (inactive)		0 (inactive)	0 (inactive)	1 (active)	0 (inactive)		1 (active)				9
CCN(CC)CCOC(=O)C1(C2CCCCC2)CCCCC1 [dicycloverine]			0 (inactive)		0 (inactive)		0 (inactive)	0 (inactive)	0 (inactive)	0 (inactive)	0 (inactive)	0 (inactive)	0 (inactive)	0 (inactive)	0 (inactive)	0 (inactive)				
CCCc1nc2c(C)cc(-c3nc4ccccc4n3C)cc2n1Cc1ccc(-c2ccccc2C(=O)O)cc1 [telmisartan]			0 (inactive)		0 (inactive)		0 (inactive)	0 (inactive)	0 (inactive)	0 (inactive)	0 (inactive)	0 (inactive)	0 (inactive)	0 (inactive)	0 (inactive)	0 (inactive)				
